PubChem BioAssay (NCI)
About 83,000 compounds went through this panel and 20% of them were active in at least one assay; those are over-represented in the sample as a whole.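 Cell lines were cultured in 96-well plates, exposed to a single compound concentration, and assessed for percent growth 48 hours later.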 Unmarked numbers belong to inactive results. Calls of active or inactive are those of the source.

Test system: SNB-19 CNS
Assay: NCI-60 one-dose screen, 48 h (100 = growth as untreated, 0 = no growth, -100 = all killed)
Conditions: 10 µM unless noted
Procedure: Growth inhibition of the SNB-19 human tumor cell line is measured as a screen for anti-cancer activity. Cells are grown in 96 well plates and exposed to the test compound for 48 hours. Compounds are tested at a single concentration, which is 10^-5 M for most compounds. The reported endpoint is percent growth (GI% or GIPRCNT), where numbers from 0 - 100% represent growth inhibition, and numbers from -100% - 0 represent cell death. For example, a value of 40 represents 60% growth inhibition. A value of 0 means no net growth occurred over the course of the experiment. A value of -40 indicates 40% of cells at the beginning of the experiment died by the end of the experiment. A value of -100 means all cells are dead at the end of the experiment.
NCI-60 Human Tumor Cell Lines Screen was performed using the standard one-dose NCI protocol, which is described in more detail at https://dtp.cancer.gov/discovery_development/nci-60/default.htm.
Compounds with GIPRCNT values below 10 were considered active. Activity score was based on GIPRCNT using the following formula: […]
Score is 0 for GIPRCNT values of 100 or above, 50 for GIPRCNT values of 0, and 100 for GIPRCNT values of -100.

| Compound | growth |
| --- | --- |
| N=c1c2c(=N)n3c(nc2nc2n1-c1ccccc1Sc1ccccc1-2)sc1cc(Cl)ccc13 | 30.7% |
| COc1ccc2nc(SCC(=O)Nc3ccccc3C)[nH]c2c1 | 95% |
| Cn1cc(-c2csc(-c3cn(C)c4ccc(Br)cc34)n2)c2cnccc21 | -86.9% (active) |
| N#Cc1c(N2CCOCC2)nc(=S)[nH]c1-c1ccccc1 | 84.8% |
| CCOC(=O)c1cn2ncnc(Oc3ccc(NC(=O)NC4CC4)c(F)c3)c2c1C | 89.2% |
| O=c1[nH]c(-c2ccc(Cl)cc2)cn1-c1ccc(-n2cc(-c3ccc(Cl)cc3)[nH]c2=O)cc1 | 93.5% |
| Cc1nc2sc(C(=O)Nc3cccc(Cl)c3)c(N)c2cc1C(O)c1ccccc1 (stereo not given) | 33.4% |
| COc1cc2c(c(OC)c1OC)C(=O)CC(c1cccc(NC(=O)c3ccccc3Br)c1)O2 (stereo not given) | 95.5% |
| Cc1cc(F)ccc1S(=O)(=O)Nc1cc(-c2c(O)ccc3ccccc23)c(O)c2ccccc12 | 37.4% |
| COc1ccc2nc(Cl)c(/C=C/C(=O)c3ccc(NC(=O)CSc4nnc(-c5ccc(Cl)c(Cl)c5)n4-c4ccccc4)cc3)cc2c1 | 91.3% |
| C=CC(C)(O)CC/C=C(\CO)C(=O)OC1C(C)OC(O[C@](C)(C=C)CC/C=C(\CO)C(=O)O[C@H]2C[C@@]3(C(=O)OC4OC(CO)C(O)C(O)C4OC4OC(C)C(OC5OC(CO)C(O)C5O)C(OC5OC(CO)C(O)C(O)C5O)C4O)C(CC2(C)C)C2=CCC4[C@@]5(C)CC[C@H](OC6OC(COC7OC(C)C(O)C(O)C7OC7OCC(O)C(O)C7O)C(O)C(O)C6NC(C)=O)C(C)(C)C5CC[C@@]4(C)[C@]2(C)C[C@H]3O)C(O)C1O (stereo not given in full) | -54.1% (active) |
| Cn1cc(-c2nonc2-c2c[nH]c3ccccc23)c2ccccc21 | 12.8% |
| CCCCCCNc1nc(NCCCCCC)c2[nH]c(NCCCCCC)nc2n1 | 89.8% |
| Cc1ccc(/C=C/C(=O)c2ccc(NC(=O)CSc3nc4c([nH]3)c(=O)n(C)c(=O)n4C)cc2)c(C)c1 | 0.886% (active) |
| C#CC#CC#CC#CC#CC#CC#CC#CCC1OCC(COC(=O)O[C@@H](C(=O)O[C@H]2C[C@@]3(O)[C@@H](OC(=O)c4ccccc4)[C@@H]4[C@]5(OC(C)=O)CO[C@@H]5C[C@H](O)[C@@]4(C)C(=O)[C@H](OC(C)=O)C(=C2C)C3(C)C)[C@@H](NC(=O)c2ccccc2)c2ccccc2)O1 (stereo not given in full) | 18.9% |
| C#CCOc1cccc(-c2ncc3cc(NC(=O)CCl)ccc3n2)c1 | 2.89% (active) |
| CCN(CC)S(=O)(=O)c1ccc(S(=O)(=O)N2CCC[C@@H](C(=O)N3CCN(C(=O)OC(C)(C)C)CC3)C2)cc1 | 68.8% |
| Cc1c2cc[nH]c(=O)c2c(C)c2c1[nH]c1ccc(OC(=O)c3ccccc3)cc12 | 45% |
| O=C1/C(=C/c2ccccc2[N+](=O)[O-])COc2ccc(O)cc21 | 62.7% |
| Cc1cccc(-n2c(C)nc3ccc(N4CCCNC4=O)cc3c2=O)c1 | 98.2% |

| Compound | growth |
| --- | --- |
| N#Cc1nc2c(S(=O)(=O)c3ccccc3)c(N)n(Cc3cccnc3)c2nc1C#N | 75.9% |
| CC[C@]12C=CCN3CC[C@@]4(c5ccc(OC)cc5N(C)[C@H]4[C@@](O)(C(=O)OC)[C@@H]1OC(=O)CCCN1CCOCC1)[C@@H]32 | 101% |
| COc1ccc(C(c2cc(OC)c(OC)c(OC)c2)N2CCN(Cc3ccccc3)CC2)cc1 (stereo not given) | 70% |
| CC(C)CSc1oc(-c2ccccc2)nc1S(=O)(=O)c1ccccc1 | 102% |
| COc1ccc(/C(C)=C(\c2ccc(OCCN3CCCCCC3)cc2)c2ccc(OC(=O)c3ccccc3)cc2)cc1 | 62.8% |
| COc1cc(OC)cc(C2C(C#N)=C(N)Oc3c2ccc2ccc(O)cc32)c1 (stereo not given) | 26.9% |
| Cn1c(O)c(C(/C=C/c2ccccc2)=Nc2ccccc2N)c(=O)n(C)c1=O | 101% |
| C=C1C(=O)O[C@H]2[C@H]1CC/C(Cn1cc(-c3cc(C(F)(F)F)cc(C(F)(F)F)c3)nn1)=C\CC[C@@]1(C)O[C@@H]21 | -80.3% (active) |
| C=C1C(=O)O[C@H]2[C@H]1CC/C(CNC(=O)c1cc3ccccc3[nH]1)=C\CC[C@@]1(C)O[C@@H]21 | 22.4% |
| COc1cccc(Nc2ccnc3[nH]c4ccc([N+](=O)[O-])cc4c23)c1 | 37.4% |
| CCn1cc(C2=C(c3cn(C)c4ncccc34)C(=O)NC2=O)c2cccnc21 | 87.7% |
| N#Cc1c(-c2ccccc2)nc2c(c(-c3ccccc3)nn2-c2ccccc2)c1-c1ccc(N2CCOCC2)cc1 | 94.5% |
| COc1ccc(C2=Nc3c(N)ncnc3NC(c3cccc(Nc4ccnc5cc(C(F)(F)F)ccc45)c3)C2)cc1 (stereo not given) | 68.2% |
| CCN(CC)CCCNCc1cc(-c2ccccc2)nc2cc(Cl)ccc12 | 68.9% |
| COc1cc(-c2nc(SCCC(C)C)nc(N3CCOCC3)c2C#N)cc(OC)c1OC | 65.8% |
| C=C(c1ccc(C(=O)O)cn1)c1cc2c(cc1C)C(C)(C)CCC2(C)C | 99.7% |
| O=C(CCCCNC(=O)c1cc(=O)c(O)co1)Nc1ccccc1 | 102% |
| CC(C)=CC(=O)N[C@@H]1CC2CCC3C(CC[C@@]4(C)C3CC[C@@H]4C(C)N(C)C)[C@@]2(C)C[C@@H]1O (stereo not given in full) | 86.3% |
| COc1ccc2c(c1)c(-c1nonc1-c1c[nH]c3ccc(Br)cc13)cn2C | 52.2% |
| Cc1cc(N2CCN(C)CC2)nc(NCc2cc(Nc3ccnc4cc(Cl)ccc34)ccc2F)n1 | 34.3% |
